PubChem BioAssay (NCATS)
Inconclusive results are not listed. Entries that show only a call come without a potency. Unmarked numbers belong to inactive results. The source made the active and inactive calls. Calls come from the whole dose curve; as a rule, active = well fitted curve in the direction sought with a large enough effect; inconclusive = small, poorly fitted or top-dose-only effect, or another doubt; inactive = no such curve, though single readings can be large; an effect the other way counts as inactive or inconclusive.

Legend:
[1] = biological target: Cellular tumor antigen p53 (Homo sapiens) (UniProt P04637); test: Primary qHTS for small molecule compounds that upregulate eGFP-tagged delta133p53alpha (in N-terminal) cells. (AID 2060322); settings: NCI-H358 eGFP-delta133p53alpha fluorescence, 24 h; activation: active compounds read high; note: nearly all actives have a fitted effect of over 75% in size; note: potency is the fitted concentration of half-maximal effect; for activation: series mostly up to about 56 µM
Cellular tumor antigen p53 (Homo sapiens), sequence (P04637 whole entry, looked up): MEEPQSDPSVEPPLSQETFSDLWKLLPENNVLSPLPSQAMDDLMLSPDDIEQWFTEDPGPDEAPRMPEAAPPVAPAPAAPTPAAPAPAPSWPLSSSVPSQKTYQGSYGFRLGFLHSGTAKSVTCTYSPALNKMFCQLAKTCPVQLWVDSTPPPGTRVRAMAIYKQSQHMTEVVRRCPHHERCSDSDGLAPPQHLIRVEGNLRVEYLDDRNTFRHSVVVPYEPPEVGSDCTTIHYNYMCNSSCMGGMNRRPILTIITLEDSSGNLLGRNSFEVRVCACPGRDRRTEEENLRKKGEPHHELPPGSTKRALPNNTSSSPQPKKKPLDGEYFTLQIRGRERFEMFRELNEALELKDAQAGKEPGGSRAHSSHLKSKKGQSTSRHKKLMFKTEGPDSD
In short: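 NCI-H358 cells pre-induced 24 h with 10 ng/ml doxycycline to express N-terminal eGFP-delta133p53alpha, then dosed 24 h at 37C without doxycycline; fixed, Hoechst-stained, GFP intensity by laser scanning cytometry, normalized to DMSO (0%) and 57.5 uM 5-azacytidine (100%).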

[2] = biological target: Aldehyde dehydrogenase, mitochondrial (Homo sapiens) (UniProt P05091); test: qHTS for Inhibitors of the Aldehyde Dehydrogenase Family (ALDH2) Primary screen (AID 2061308); note: nearly all actives have a fitted effect of over 55% in size
[3] = biological target: Retinaldehyde dehydrogenase 3 (Homo sapiens) (UniProt P47895); test: qHTS for Inhibitors of the Aldehyde Dehydrogenase Family (ALDH1A3) Primary screen (AID 2061315)

Row | SMILES | activation [1] [%] | Potency [2] | Potency [3] | Potency [1]
1 | CC(C)CC(=O)OC[C@H]1O[C@@](COC(=O)CC(C)C)(O[C@H]2O[C@H](CO)[C@@H](O)[C@H](O)[C@H]2OC(=O)CC(C)C)[C@@H](OC(=O)CC(C)C)[C@@H]1O | -7.14 | inactive | inactive | 
2 | CCC[C@@H](NC(=O)N1C(=O)C(CC)(CC)[C@@H]1Oc1ccc(C(=O)N2CCN(C)CC2)cc1)c1ccc2c(c1)OCO2 | -10.5 | inactive | inactive | 
3 | CC(O)(C(=O)O)C1CCC2(C)C1CCC1(C)C2CCC2C3(C)CCC(O)C(C)(COC4OC(CO)C(O)C(O)C4O)C3CCC21C (configuration not stated) | 1.53 | inactive | inactive | 
4 | CC(C)CC[C@@H](O)[C@](C)(O)[C@H]1CC[C@@]2(O)C3=CC(=O)[C@@H]4C[C@@H](O)[C@@H](O)C[C@]4(C)[C@H]3CC[C@]12C | -7 | inactive | inactive | 
5 | C=C1C(=O)O[C@@H]2C3=C(C)CCC[C@]3(C)CC[C@@]12O |  | inactive | inactive | 16.9 µM (active)
6 | CC(=C/C(=O)O)/C=C/[C@]1(O)[C@@]2(C)CO[C@]1(C)C[C@H](O[C@@H]1O[C@H](CO)[C@@H](O)[C@H](O)[C@H]1O)C2 | -16.1 | inactive | inactive | 
7 | NCCCC[C@H](NC(=O)[C@@H]1Cc2ccccc2CN1C(=O)CCC(=O)c1ccccc1)C(=O)NCC(c1ccccc1)c1ccccc1 | -6.33 | inactive | inactive | 
8 | C[C@@H]1C[C@H]2O[C@@]3(O[C@@H]2C(C)(C)O)C(O)[C@@]2(C)C4CCC5C(C)(C)[C@@H](O[C@H]6OC[C@H](O)[C@@H](O)[C@@H]6O)CC[C@@]56C[C@@]46CC[C@]2(C)C13 (some centres not stated) | -26.7 | inactive | inactive | 
9 | CC(=O)OC1CC2(C)C(CCC(C)C23Cc2c(O)cc(CO)c(C=O)c2O3)C(C)(C)C1O (configuration not stated) | 23.7 | inactive | inactive | 
